The record followed here is PubChem BioAssay AID540317 (National Center for Advancing Translational Sciences (NCATS), 2011).

About 2,200 (0.56%) of roughly 390,000 compounds were called active. Not shown: some 3% with an inconclusive outcome. Calls follow the shape of the dose curve; as a rule, active = well fitted inhibition curve with a large enough effect; inconclusive = small, poorly fitted or top-dose-only effect; inactive = no such curve, though single readings can be large or run the other way. What follows is part of a selection rich in actives, with near analogues and random picks from the rest. A call without a number means that no potency is given here.
Potency is read from the fitted curve at half-maximal effect.

In this assay the target is Chromobox protein homolog 1 (Homo sapiens) (UniProt P83916). Description: HTS for Inhibitors of HP1-beta Chromodomain Interactions with Methylated Histone Tails. Also: nearly all actives have a fitted effect of over 70% in size. The conditions noted are these: AlphaScreen HP1-beta / biotin-H3K9me3 peptide binding; series mostly up to 114 µM. An outline of the steps: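 AlphaScreen: HP1-beta (50 nM) preformed 30 min with biotin-H3(1-18)K9me3 peptide (50 nM) in PBS pH 7.4, 0.01% Tween-20. Compound added for 30 min at RT, then streptavidin donor/nickel chelate acceptor beads (10 ug/mL) for 30 min.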
Chromobox protein homolog 1 (Homo sapiens), sequence (P83916 whole entry, looked up): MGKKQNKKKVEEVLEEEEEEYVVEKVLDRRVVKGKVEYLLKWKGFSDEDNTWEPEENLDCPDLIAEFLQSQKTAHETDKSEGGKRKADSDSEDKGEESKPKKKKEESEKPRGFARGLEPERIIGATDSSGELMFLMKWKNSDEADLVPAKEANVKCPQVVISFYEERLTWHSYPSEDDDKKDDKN
(In Alpha technology, singlet oxygen from a donor bead excites a nearby acceptor bead.)
Take `COc1ccc(-c2ccc(OC)c(C3C4C=CCC(C)C4C(=O)N3Cc3ccccc3)c2)cc1C` (configuration not stated): the Potency entry is “inactive”.
Under `CN=c1scc(-c2cc(OC)ccc2OC)n1/N=C/c1c(C)[nH]c2ccccc12` stands 31.6 µM (active); under `COc1ccc(S(=O)(=O)Nc2cccc3cccnc23)c(N)c1`, “inactive”; under `COC(=O)c1scc(-c2ccc(C)cc2)c1S(=O)(=O)Nc1cc(Cl)c(OC)cc1OC`, “inactive”.
With `O=C(OC12CC3CC(CC(C3)C1)C2)c1ccc(NCc2cc(O)ccc2O)cc1`, the Potency was 70.8 µM (active).
The value for `O=C(COc1ccccc1)Nc1ccc(N2CCN(C(=O)c3cccs3)CC2)cc1` was “inactive”; that for `CCOC(=O)C1C(=O)C=C(c2ccc(OC)cc2)CC1c1ccco1` (configuration not stated) was “inactive”.
For `Cc1ccccc1Nc1c([N+](=O)[O-])ccc2nonc12`, the Potency result is “inactive”.
`C=CS(=O)c1sc(Cl)c(N2CCOCC2)c1[N+](=O)[O-]` (configuration not stated): the Potency was 44.7 µM (active).
For `CCOc1ccc(CNC(=O)Cn2cc3c(n2)-c2c(oc(C(=O)N4CCCC4)c2C)CC3)cc1`, the Potency result was “inactive”.
Regarding `O=C(NC1CC(=O)N(c2ccc(F)cc2)C1)C1CCCCC1` (configuration not stated), the Potency result was “inactive”.
Regarding `C[n+]1ccccc1C1CCCC/C1=N\Nc1ccc([N+](=O)[O-])cc1[N+](=O)[O-]` (configuration not stated), the Potency result is “inactive”.
Regarding `COc1ccccc1-c1cc(C(F)(F)F)nc(S(=O)(=O)CCCC(=O)Nc2ccc(F)cc2F)n1`, the Potency entry is “inactive”.
The value for `NS(=O)(=O)c1ccc(NC(=O)CSc2nnc3c(n2)[nH]c2ccccc23)cc1` was “inactive”.
As for `Cc1ccc(C)c(N2CCN(c3ccc4cc(S(=O)(=O)N5CCC(C)CC5)ccc4n3)CC2)c1`, the Potency entry was “inactive”.
For `Cc1cc2c(cc3c(SCc4cccc(Cl)c4)nnc(C)n32)o1`, the Potency entry was “inactive”.
`Cc1ccc(Nc2cc(C)nc3c(C)ccc([N+](=O)[O-])c23)cc1`: the Potency was 22.4 µM (active).
The value for `O=S(=O)(Nc1ccc2nc(-c3cccc(Cl)c3)oc2c1)c1ccccc1` was “inactive”; that for `COC(=O)c1ccc(NC(=O)CCc2c(C)nn(-c3ccc(N4CCCC4)nn3)c2C)cc1` was “inactive”.
`COCCNC(=O)Nc1ccc2nc(-c3ccco3)c(-c3ccco3)nc2c1`: the Potency is 8.91 µM (active).
Under `COc1ccc(CCn2c3c(c(=O)[nH]c2=S)CN(C(C)C)CN3)cc1OC` stands “inactive”; under `CCCN(C(=O)Cn1ncc2c([nH]c3ccc(C)cc32)c1=O)c1ccccc1C`, “inactive”; under `Cc1cccc(N2CCN(C(=O)c3ccccc3NC(=O)C3CCCCC3C(=O)O)CC2)c1` (configuration not stated), “inactive”.
The value for `O=C1CN(Cc2ccccc2)S(=O)(=O)c2ccccc21` was “inactive”; that for `COc1ccc(CNC(=O)CSCc2nc(-c3ccccc3F)oc2C)cc1` was “inactive”.
Under `Cc1ccc(Cl)cc1NC(=O)NC1COc2ccccc2C1` (configuration not stated) stands “inactive”; under `Cc1ccccc1CNC(=O)CCCn1nc(C)c2sc3ccccc3c2c1=O`, “inactive”.
On to `O=[N+]([O-])c1ccc(N2CCN(c3ccc(O)cc3)CC2)c(Cl)c1`, for which the Potency is 50.1 µM (active).
Turning to `COC(=O)c1ccccc1NC(=O)C(Cc1ccccc1)N1Cc2ccccc2C1=O` (configuration not stated), the Potency entry is “inactive”.
Under `COc1ccc(Cc2nc3ccc(C(=O)NCc4ccccc4C)cc3o2)cc1` stands “inactive”; under `COc1cc(C2c3c(oc4ccccc4c3=O)C(=O)N2c2nc(C)c(C)s2)ccc1O` (configuration not stated), “inactive”.
For `CCOc1cccc(NC(=O)c2ccc(F)c(S(=O)(=O)N(CC)c3cccc(C)c3)c2)c1`, the Potency entry was “inactive”.
Under `COc1ccc(S(=O)(=O)/N=C2\C=C(NS(=O)(=O)c3ccccc3)C(=O)c3ccccc32)cc1` stands 28.2 µM (active).
Turning to `Cc1c(NC(=O)c2cc(=O)c3ccccc3o2)c(=O)n(-c2ccccc2)n1C`, the Potency entry is “inactive”.
The value for `O=C(NC(=S)Nc1ncccn1)c1ccccc1Br` was “inactive”; that for `CCN(CC)CCNC(=O)Cn1ncc2c3ccccc3n(Cc3ccccc3C)c2c1=O` was “inactive”.
The value for `COc1cc(C(=S)NCc2ccccc2)cc(Br)c1O` was 7.94 µM (active); that for `CC(=O)N1CCCc2cc(S(=O)(=O)Nc3ccc(Cl)cc3F)ccc21` was “inactive”.
With `Cc1ccccc1Nc1c(-c2ccccc2)nc2ncccn12`, the Potency result is “inactive”.
Under `Cc1ccc(CNC(=O)C2(C(F)(F)F)C/C(=C\CCO)CCCO2)o1` (configuration not stated) stands “inactive”.
The value for `Cc1ccc(NC(=O)C(=O)NCC(c2cccnc2)N2CCOCC2)cc1` (configuration not stated) was “inactive”.
Take `CCN(CC)c1ccc(NC(=O)CN2CCN(c3ccccn3)CC2)cc1`: the Potency result was “inactive”.
Turning to `Cc1ccc(Nc2nc3ccccc3nc2-n2nc(C)cc2C)c(Cl)c1`, the Potency result was “inactive”.
Under `O=C1/C(=C/c2ccc3c(c2)OCO3)CCC/C1=C\c1ccc2c(c1)OCO2` stands 28.2 µM (active); under `Cc1cccc(C)c1Nc1c(-c2ccccc2O)nc2ncccn12`, “inactive”.
On to `CC1CCN(S(=O)(=O)c2ccc3c(c2)N(CC(=O)NCCc2ccccc2)C(=O)CO3)CC1`, for which the Potency result is “inactive”.
Under `COc1ccc(C(=O)Nc2c(Cl)cc(Cl)cc2C(=O)N2CCC(C)CC2)cc1` stands “inactive”; under `COc1ccccc1N1CCN(C(CNC(=O)C(=O)NCc2ccc(C)cc2)c2cccnc2)CC1` (configuration not stated), “inactive”.
The value for `COC(=O)C1=C(C)N(c2ccc(Br)cc2)C(=O)/C1=C\c1ccco1` was 44.7 µM (active); that for `Cc1ccc(Cl)cc1NC(=O)CSc1nccn1C` was “inactive”.
`O=S(=O)(Nc1ccc(O)c2ccccc12)c1ccc(OC(F)(F)F)cc1`: the Potency was 44.7 µM (active).
Under `COC(=O)c1ccc(NC(=O)CSc2n[nH]c(-c3ccccc3)n2)cc1` stands “inactive”; under `Cc1cc(C)cc(NC(=O)Cc2csc(C)n2)c1`, “inactive”; under `COc1ccccc1CN1CCC(CNC(=O)c2cnn(-c3cccc(Cl)c3)c2C2CCN(C(=O)OC(C)(C)C)CC2)CC1`, “inactive”.
For `COc1ccc(N2CCC(N3CCN(C)C(CCO)C3)CC2)cc1` (configuration not stated), the Potency result was “inactive”.
In the case of `COC(=O)C(CC(C)C)NS(=O)(=O)c1cc(Br)ccc1Br` (configuration not stated), the Potency result is “inactive”.
The value for `O=C(NCc1ccccc1)c1cc(-c2cccc(Cl)c2)on1` was “inactive”; that for `Cc1cc(C)c(C=NNc2nc3c([nH]2)c(=O)n(C)c(=O)n3C)c(C)c1` was “inactive”; that for `CCN1CCN(c2cc(C)c3cc(NC(=O)c4cc(Cl)ccc4OC)ccc3n2)CC1` was “inactive”.
The value for `O=C(CC1C(=O)N(c2ccccc2)C(=O)N1CCc1cccs1)Nc1ccc(F)cc1` (configuration not stated) was “inactive”.
As for `Oc1cc2c(cc1O)CN(C(=S)NCCc1ccc(Cl)cc1)CCC2`, the Potency was 50.1 µM (active).
Under `CCOC(=O)c1[nH]c(C)c(CCC(=O)N2CCN(c3ccccc3)CC2)c1C` stands “inactive”.
